Assay results as given in PubChem BioAssay (EPA / NIEHS).
Inconclusive results are not listed. Activity calls are given as the source filed them. Rule for the calls, unless noted: active = hit-call score of the fitted dose curve at least 0.9, where 1 is the maximum; inactive = score below 0.9.

Experiments:
[1] = ACEA_ER_80hr: ACEA Biosciences xCELLigence Real-Time Cell Analysis on Estrogen Receptor Agonism for Proliferation (AID 2282667; active = hit-call score of the fitted dose curve at least 0.9, where 1 is the maximum); settings: T47D proliferation, impedance (xCELLigence), 80 h
Summary of the method: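 T-47D cells monitored by electrical impedance (xCELLigence) with compound present throughout; 80 h timepoint, positive-direction fitting versus DMSO. Eight-point 1:4 dilutions from 100 uM final, duplicate plates.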

[2] = APR_HepG2_CellCycleArrest_24hr: Apredica 24-hour HepG2 Assay for Cell Cycle Arrest (AID 2282905); settings: imaging, actives raise or lower the signal;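 note: cell cycle arrest scored as ratio of 2N to 4N nuclear DNA content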
Summary of the method: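 Step one: dose HepG2 with test compounds, 0.39–200 uM, 0.5% DMSO, 24 hr. Step two: fix, permeabilize, stain nuclei with Hoechst 33342. Step three: image six fields per well at 20x, quantify DNA content, fit bidirectionally relative to DMSO.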

[3] = APR_HepG2_NuclearSize_24hr: Apredica 24-hour HepG2 Assay for Nuclear Size (AID 2282907); settings: high-content imaging, actives raise or lower the signal
Summary of the method: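 After fixation and permeabilization, 24-hr-treated HepG2 cells were stained with Hoechst 33342 and imaged on an ArrayScan (20x). Doses spanned 0.39–200 uM in duplicate. Nuclear diameter changes in either direction were fitted relative to 0.5% DMSO controls.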

[4] = APR_HepG2_CellLoss_24hr: Apredica 24-hour HepG2 Assay for Cell Loss (AID 2282908); settings: high-content imaging;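 note: fit in both directions so a hit may be cell loss or gain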
Summary of the method: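 Duplicate wells received compound at ten concentrations (0.39–200 uM; final DMSO 0.5% v/v). After fixation with formaldehyde, nuclei stained with Hoechst 33342 were imaged at 20x. Loss or gain of cell count was fitted relative to DMSO controls.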

[5] = APR_HepG2_MicrotubuleCSK_24hr: Apredica 24-hour HepG2 Assay for Microtubule CSK Stabilty (AID 2282909); settings: HepG2 microtubule cytoskeleton imaging, actives raise or lower the signal
Summary of the method: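 Microtubule stability is scored from tubulin immunofluorescence in fixed HepG2 cells imaged at 20x. Cells receive ten compound concentrations up to 200 uM for 24 h; taxol and DMSO serve as positive and negative controls.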

[6] = APR_HepG2_MitoMembPot_24hr: Apredica 24-hour HepG2 Assay for Mitochondrial Membrane Potential (AID 2282911); settings: imaging, actives raise or lower the signal
Summary of the method: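 HepG2 cells exposed 24 h to 0.39–200 uM compounds in duplicate, 0.5% v/v DMSO final. MitoTracker Red CMXRos 250 nM loaded 30 min before formaldehyde fixation; high-content imaging at 20x, bidirectional fit versus DMSO.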

[7] = APR_HepG2_MitoMass_24hr: Apredica 24-hour HepG2 Assay for Mitochondrial Mass (AID 2282912); settings: high-content imaging, actives raise or lower the signal
Summary of the method: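 Readout: fluorescence of MitoTracker Red CMXRos (250 nM, added 30 min pre-fixation) in fixed HepG2 cells imaged by HCS. Exposure lasted 24 hr at 0.39–200 uM; increases and decreases were both fitted relative to DMSO.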

[8] = APR_HepG2_p53Act_24hr: Apredica 24-hour HepG2 Assay for p53 Activation (AID 2282913); settings: high-content imaging, actives raise or lower the signal;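 note: p53 protein immunofluorescence averaged per cell in HepG2 with Hoechst nuclei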
Summary of the method: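 HepG2 cells exposed 24 h to compounds at 0.39–200 uM in duplicate, 0.5% v/v DMSO final; fixed, permeabilized, stained with anti-p53 antibody and Hoechst 33342; fluorescence imaging; bidirectional curve fit versus DMSO.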

[9] = APR_HepG2_CellCycleArrest_72hr: Apredica 72-hour HepG2 Assay for Cell Cycle Arrest (AID 2282914); settings: high-content imaging, actives raise or lower the signal
Summary of the method: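 HepG2 cells exposed 72 h in duplicate to 0.39–200 uM compound, 0.5% DMSO final. Formaldehyde-fixed, Hoechst 33342-stained nuclei imaged at 20x, six fields per well; DNA content per valid cell quantified by cell-cycle image analysis, bidirectional fit versus DMSO.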

[10] = APR_HepG2_CellLoss_72hr: Apredica 72-hour HepG2 Assay for Cell Loss (AID 2282915); settings: high-content imaging
Summary of the method: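 HepG2 cells were exposed for 72 hr to compounds at 0.39–200 uM (ten concentrations, duplicate) in 0.5% v/v final DMSO. Nuclei were stained with Hoechst 33342 after 3.7% formaldehyde fixation, imaged at 20x, and counted; fits bidirectional versus DMSO.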

[11] = APR_HepG2_P-H2AX_72hr: Apredica 72-hour HepG2 Assay for H2AX Phosphorylation (AID 2282916); settings: imaging, actives raise or lower the signal;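 note: phospho-histone H2A.x immunostain intensity per cell marking DNA damage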
Summary of the method: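 Phospho-H2A.x imaging endpoint in HepG2 after 72 hr compound exposure (0.39–200 uM, duplicate wells). Activity derived by bidirectional curve fitting with DMSO as baseline.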

[12] = APR_HepG2_MitoMembPot_72hr: Apredica 72-hour HepG2 Assay for Mitochondrial Membrane Potential (AID 2282917); settings: imaging, actives raise or lower the signal
Summary of the method: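 HepG2 cells exposed 72 h to compounds at 0.39–200 uM (0.5% v/v DMSO, duplicates); MitoTracker Red CMXRos 250 nM loaded 30 min before 3.7% formaldehyde fixation, imaged by HCS fluorescence. Bidirectional fit versus DMSO.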

[13] = APR_HepG2_MitoticArrest_72hr: Apredica 72-hour HepG2 Assay for Mitotic Arrest (AID 2282918); settings: high-content imaging, actives raise or lower the signal
Summary of the method: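 HepG2 cells treated 72 h at 0.39–200 uM, 0.5% DMSO final; formaldehyde-fixed, stained with Hoechst 33342 and phospho-histone H3 antibody, imaged by high-content fluorescence; bidirectional fit versus DMSO.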

[14] = APR_HepG2_MicrotubuleCSK_72hr: Apredica 72-hour HepG2 Assay for Microtubule CSK Stabilty (AID 2282919); settings: HepG2 microtubule cytoskeleton, high-content imaging, actives raise or lower the signal
Summary of the method: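 Ten-point dosing (0.39–200 uM, 0.5% DMSO) of HepG2 for 72 hr, with taxol as the cytoskeletal positive control. The cells were formaldehyde-fixed and then stained with alpha-tubulin/Cy5 and Hoechst. Imaging at 20x used a −2 um Z offset for tubulin.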

[15] = APR_HepG2_P-H2AX_24hr: Apredica 24-hour HepG2 Assay for H2AX Phosphorylation (AID 2282920); settings: high-content imaging, actives raise or lower the signal
Summary of the method: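 HepG2 cells dosed 24 h at 0.39–200 uM (10 points, duplicate, 0.5% DMSO final). Formaldehyde-fixed and permeabilized, then immunostained for phospho-H2A.x with Hoechst. Fluorescence quantified by high-content imaging, fitted bidirectionally versus DMSO.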

[16] = APR_HepG2_StressKinase_72hr: Apredica 72-hour HepG2 Assay for Stress Kinase (AID 2282921); settings: HepG2 stress kinase (phospho-c-Jun) imaging, actives raise or lower the signal
Summary of the method: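 Stress kinase signal reflects nuclear phospho-c-Jun staining in fixed, permeabilized cells exposed 72 h to compound at 0.39–200 uM; DMSO-normalized, fitted for increases or decreases.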

[17] = APR_HepG2_StressKinase_24hr: Apredica 24-hour HepG2 Assay for Stress Kinase (AID 2282922); settings: HepG2 stress kinase (phospho-c-Jun) imaging, actives raise or lower the signal
Summary of the method: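 After 24 hr compound treatment (up to 200 uM, final DMSO 0.5% v/v), HepG2 cells are fixed and multiplex-labeled; phospho-c-Jun intensity is captured by high-content fluorescence imaging and analyzed relative to DMSO.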

[18] = APR_HepG2_p53Act_72hr: Apredica 72-hour HepG2 Assay for p53 Activation (AID 2282923); settings: high-content imaging, actives raise or lower the signal;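 note: average cellular p53 protein immunofluorescence intensity in HepG2 cells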
Summary of the method: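 Fixed-cell p53 staining (sheep primary, Cy5 secondary) measured by fluorescence imaging following 72 hr treatment at 0.39–200 uM in 0.5% DMSO; DMSO served as negative control and baseline.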

[19] = APR_HepG2_MitoMass_72hr: Apredica 72-hour HepG2 Assay for Mitochondrial Mass (AID 2282924); settings: high-content imaging, actives raise or lower the signal;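 note: MitoTracker Red CMXRos stain intensity per cell imaged as mitochondrial mass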
Summary of the method: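 Steps: treat HepG2 72 hr (0.39–200 uM, duplicate wells); load MitoTracker Red CMXRos, 250 nM, 30 min; fix with 3.7% formaldehyde, permeabilise with 0.5% Triton X-100; capture images, nuclei via Hoechst 33342; fit bidirectionally against DMSO.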

[20] = APR_HepG2_NuclearSize_72hr: Apredica 72-hour HepG2 Assay for Nuclear Size (AID 2282925); settings: high-content imaging, actives raise or lower the signal
Summary of the method: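 Compounds (0.39–200 uM, final DMSO 0.5%) were applied to HepG2 for 72 hr. Cells were then formaldehyde-fixed, permeabilized and labelled with Hoechst 33342. Nuclear diameter was quantified from six images per well.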

Measured: AC50

Cl/C=C/Cl
inactive: [1]

NC(=O)O
active: [2] 10.7 µM | [3] 9.65 µM | [4] 6.38 µM | [5] 12.2 µM | [6] 0.205 µM | [7] 59.3 µM | [8] 9.29 µM | [9] 12.2 µM | [10] 3.92 µM | [11] 4.73 µM | [13] 4.17 µM | [14] 3.05 µM | [15] 9.46 µM | [16] 3.02 µM | [17] 4.39 µM | [18] 3.66 µM | [20] 23.5 µM
inactive: [12] | [19]

CC(=O)[O][Hg][c]1ccccc1
active: [3] 66.6 µM | [4] 5.21 µM | [5] 5.17 µM | [9] 28.7 µM | [10] 3.19 µM | [11] 3.55 µM | [13] 1.83 µM | [14] 2.44 µM | [15] 1.74 µM | [16] 7.33 µM | [17] 88.1 µM | [18] 4.66 µM | [19] 83.5 µM
inactive: [2] | [6] | [7] | [8] | [12] | [20]

CC(C)(C)CC(C)(C)c1ccc(O)cc1
active: [2] 161 µM | [3] 52.3 µM | [4] 46 µM | [6] 25.3 µM | [8] 35 µM | [9] 32 µM | [10] 43.4 µM
not listed: [1]
inactive: all other assays above

C=C(C)C(=O)[O][Sn]([CH2]CCC)([CH2]CCC)[CH2]CCC
active: [4] 0.773 µM | [7] 0.226 µM | [8] 0.294 µM | [9] 0.188 µM | [10] 0.228 µM | [11] 0.0519 µM | [13] 0.0391 µM | [15] 0.159 µM | [18] 0.0408 µM | [19] 0.395 µM | [20] 0.0558 µM
inactive: [2] | [3] | [5] | [6] | [12] | [14] | [16] | [17]
